# APOBEC3G inh – inhibitors of human APOBEC3G DNA deaminase. recombinant A3G, ssDNA deamination FAM/TAMRA fluorescence. inhibition, % at 20 µM. 330,000 tested, 0.28% active. AID 493012;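 active = inhibition of at least 40% at 20 µM, with no more than 30% in the related APOBEC3A deaminase screen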;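 also: plate controls were DMSO wells with A3G for no effect and wells lacking A3G enzyme for full effect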
# NPR2 activator – GC-B (human) receptor activation. P20594. HEK293-GC-B cells, CNP EC30, cGMP TR-FRET; 0% at EC30 CNP, 100% saturating CNP. activation, % at 10 µM. 370,000 tested, 0.11% active;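 active = activation at 10 µM reaching about 35% in either raw or pattern-adjusted values, limit read from the data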
# A3A deaminase – inhibitors of human APOBEC3A DNA deaminase. P31941. 330,000 tested, 0.41% active. inhibition, % at 20 µM. recombinant A3A, FAM/TAMRA ssDNA deamination fluorescence;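 active = at least 40% inhibition at 20 µM here, with at most 30% in a related deaminase screen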;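 also: plate controls were A3A with DMSO for no effect and wells lacking A3A enzyme for full effect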
# PfGluPho inh – PfG6PD (Plasmodium falciparum) enzyme inhibition; PfGluPho enzyme, NADPH resazurin-diaphorase fluorescence; inhibition, % at 20 µM; 350,000 tested, 0.78% active; AID 504690;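 active = inhibition reaching at least a set limit at 20 µM in the primary screen, cut at about 59% in these data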;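 also: 0% = DMSO wells with substrate and 100% = DMSO wells lacking glucose-6-phosphate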
# NPR1 activator – GC-A (human) enzyme activation | activation, % at 10 µM | HEK293 GC-A cells, cGMP TR-FRET, EC30 ANP; 0% at EC30 ANP, 100% saturating ANP | 370,000 tested, 0.14% active | P16066 | AID 1671463; in the data active = activation above about 40%
# Target sequence (P16066 whole entry, looked up): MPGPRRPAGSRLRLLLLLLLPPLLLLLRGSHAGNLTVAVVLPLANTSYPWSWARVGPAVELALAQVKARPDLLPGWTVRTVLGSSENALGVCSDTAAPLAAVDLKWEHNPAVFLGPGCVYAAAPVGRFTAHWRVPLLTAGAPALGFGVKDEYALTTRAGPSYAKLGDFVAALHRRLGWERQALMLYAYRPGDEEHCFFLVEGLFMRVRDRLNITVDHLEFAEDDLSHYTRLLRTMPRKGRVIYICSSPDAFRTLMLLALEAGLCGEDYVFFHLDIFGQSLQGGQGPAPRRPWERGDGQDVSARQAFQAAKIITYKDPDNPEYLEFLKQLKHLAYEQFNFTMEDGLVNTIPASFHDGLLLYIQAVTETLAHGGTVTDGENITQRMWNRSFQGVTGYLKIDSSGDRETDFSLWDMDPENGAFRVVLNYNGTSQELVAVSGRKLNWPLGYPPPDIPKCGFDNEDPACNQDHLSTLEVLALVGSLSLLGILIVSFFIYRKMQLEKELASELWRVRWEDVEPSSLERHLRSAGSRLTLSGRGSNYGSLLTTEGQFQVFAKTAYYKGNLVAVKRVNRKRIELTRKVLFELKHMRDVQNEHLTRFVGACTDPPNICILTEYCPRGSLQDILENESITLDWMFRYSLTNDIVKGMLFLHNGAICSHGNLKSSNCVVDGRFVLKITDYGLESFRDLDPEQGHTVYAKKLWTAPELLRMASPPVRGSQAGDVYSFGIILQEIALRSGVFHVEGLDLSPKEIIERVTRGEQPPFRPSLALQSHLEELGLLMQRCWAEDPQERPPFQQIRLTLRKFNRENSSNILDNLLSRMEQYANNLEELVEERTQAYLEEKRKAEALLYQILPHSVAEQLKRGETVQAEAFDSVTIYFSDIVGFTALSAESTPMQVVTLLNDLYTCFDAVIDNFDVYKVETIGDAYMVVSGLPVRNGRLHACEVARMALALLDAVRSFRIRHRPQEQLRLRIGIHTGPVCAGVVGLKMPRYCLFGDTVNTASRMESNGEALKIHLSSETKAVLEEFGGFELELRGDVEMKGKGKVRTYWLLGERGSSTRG
# Neddyl block – cullin neddylation inhibition; P61081+Q13564; TR-FRET cullin neddylation, biochemical; inhibition, % at 25 µM; 360,000 tested, 0.58% active; AID 651699; in the data active = inhibition above about 36%
# A3A conf – APOBEC3A (human) deaminase inhibition, confirmed; inhibition, % at 20 µM; shares compounds with A3A deaminase; recombinant A3A, ssDNA deaminase UDG fluorescence assay; 1,400 tested, 63% active;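 active = inhibition reaching a set limit, 80% of the first screen's cutoff, at 20 µM in any replicate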;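 also: plate controls were DMSO wells with A3A for no effect and wells lacking A3A enzyme for full effect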
# Numbers without * were called inactive; · = no result given. Only some compounds are listed: those with a hit (about 2% of all), similar ones and a draw of the others.
SMILES,APOBEC3G inh,NPR2 activator,A3A deaminase,PfGluPho inh,NPR1 activator,Neddyl block,others
Cn1cc(/C=C/c2cc[n+](C)cc2)c2cc(F)ccc21,·,·,·,-15,·,-94,
C=CC1=C(C(=O)O)N2C(=O)[C@@H](NC(=O)/C(=N\O)c3csc(N)n3)[C@H]2SC1 (stereo in doubt),18,-2,89*,-3,0,-16,A3A conf=88*
CCn1c(CCc2nc3ccccc3[nH]2)n[nH]c1=S,19,-1,-2,23,1,-10,
CC(=O)NC1=C(N(C)C2CCS(=O)(=O)C2)C(=O)c2ccccc2C1=O (configuration not stated),2,0,2,97*,-3,-35,
CCn1c(=O)n(CC(=O)N2CCCC2)c(=O)c2ccccc21,·,2,·,·,1,·,
N#Cc1ccc(CN2CCN(C(=O)Cn3nc(C(N)=O)c4ccccc4c3=O)CC2)cc1,6,-1,58*,-14,3,-4,A3A conf=25
CC(COc1ccccc1)CN1CCC(C(O)(c2ccccc2)c2ccccc2)CC1 (configuration not stated),·,-6,·,·,-14,·,
S=C(Nc1ccccc1Cl)OCCN1CCCC12CCC(c1ccccc1)CC2 (configuration not stated),·,0,·,·,-2,·,
Cc1cc(/C=C2\C(=N)N3N=C(c4ccco4)SC3=NC2=O)c(C)n1Cc1ccccc1,2,1,4,-22,-8,40*,
O=C(CSc1nc2ccccc2c(=O)[nH]1)c1cccs1,0,-9,44*,-28,0,-19,A3A conf=0
CC(C)N1Cc2nnn(Cc3ccccc3)c2-c2ccccc2S1(=O)=O,·,-4,·,·,-5,·,
CCOc1cc(/C=C2\C(=O)ON=C2C)ccc1OCc1ccccc1,1,46*,3,22,38,2,
C[n+]1ccccc1/C=C/c1ccc([N+](=O)[O-])cc1,23,8,57*,13,5,-22,A3A conf=62*
O=S1(=O)c2ccc(Br)cc2OC[C@@H](Cc2ccccc2)N1Cc1cn(CCC2OCCO2)nn1,·,-6,·,·,3,·,
COC(=O)/C(=N/Nc1ccccc1C)N1CCCc2ccccc21,-9,-1,-3,-7,-8,0,
COc1ccc(Cn2cc(COC(=O)Nc3ccc(F)cc3)nn2)cc1,·,2,·,·,3,·,
O=C(O)COc1ccc(/C=N/NC(=O)C2CCCN2S(=O)(=O)c2ccc(Cl)cc2)cc1 (configuration not stated),4,-3,51*,12,3,-13,A3A conf=13
COc1ccc(C2c3[nH]c4ccccc4c3CCN2C(=O)c2cc3ncccn3n2)c(F)c1 (configuration not stated),·,37*,·,-9,38,4,
CC1=CC(C)C(COC(=O)CN2CCCCC2)C(C)C1 (configuration not stated),-4,-8,-2,-5,-3,-2,
CCCCN(C)c1c2c(nc3ncnn13)CCCC2,·,-4,·,·,2,·,
CCOC(=O)N1CCN(CCC(=O)c2ccc(OC)cc2)CC1,-4,-5,-2,9,4,-2,
O=S1(=O)c2ccc(Br)cc2OC[C@H](Cc2ccccc2)N1Cc1cn(Cc2ccc(Cl)cc2)nn1,·,1,·,·,2,·,
O[C@H](COc1cccc(F)c1)CN1CCC(C(O)(c2ccccc2)c2ccccc2)CC1,·,-13,·,·,-16,·,
O=C1Nc2ccccc2N(C(=O)c2c(F)cccc2F)C1c1nc2ccccc2[nH]1 (configuration not stated),·,-3,·,·,-4,52*,
Cn1cc([N+](=O)[O-])c(C(=O)Nc2nc(-c3ccc(Cl)cc3)cs2)n1,-1,-2,1,-3,60*,-26,
SMILES,APOBEC3G inh,NPR2 activator,A3A deaminase,PfGluPho inh,NPR1 activator,Neddyl block,others
CCN1CCN(c2ccc(S(=O)(=O)N3CCCCC3)cc2NC(=O)/C=C/c2ccc([N+](=O)[O-])cc2)CC1,12,0,40*,6,-5,-30,A3A conf=18
COc1ccc(OC)c(C(=O)CSc2nnc(SCc3cccc4ccccc34)s2)c1,·,-4,·,·,0,·,
COc1ccc(C(=O)Nc2ccccc2C(=O)NCc2ccco2)cc1OC,-8,0,-2,-2,3,9,
COc1ccc(C2C(C#N)=C(C)NC3=C2C(=O)CC(C)(C)C3)cc1 (configuration not stated),0,-1,1,-4,-1,42*,
CCOC(=O)NC[C@@]1(C(=O)OC)CC(=O)N(C)[C@@H]1c1ccccc1,·,-1,·,·,1,·,
COc1cc(OC)c2ccc(=O)oc2c1C(CC(=O)N1CCCC1)c1ccc2c(c1)OCO2 (configuration not stated),26,-17,47*,3,-17,27,A3A conf=29
COC(=O)c1cc(C(c2ccccc2O)C2CCCO2)n2cccc(C(C)(C)C)c12 (configuration not stated),·,-23,·,·,-30,·,
CS(=O)(=O)c1ccc(C(=O)N2CC(=O)Nc3ccccc32)cc1,5,2,54*,-18,-2,1,A3A conf=21
NC(=O)c1c(NC(=O)COC(=O)CSc2nnc(-c3ccc(Cl)cc3)o2)sc2c1CCC2,-1,-5,2,3,51*,16,
COc1ccc(CCCC(=O)Nc2cc(C)ccc2OC)cc1,11,3,60*,17,-2,0,A3A conf=28
Cc1cc2c(c(=O)o1)[C@@]1(C(=O)N(C)c3c(Br)cccc31)C1=C(CCCC1=O)O2,·,4,·,·,4,·,
CC1(C)CC2CN(Cc3ccccc3)S(=O)(=O)N2C1 (configuration not stated),·,-3,·,·,-3,·,
COc1ccc(CN2C(=O)c3ccnn3CC2(C)c2nnnn2-c2c(C)cccc2C)cc1 (configuration not stated),·,0,·,·,2,·,
COc1ccccc1-c1cc(C(F)(F)F)nc(N2CCCC2)n1,-5,-1,-4,-12,-8,-8,
CC1(C)Cc2nc3sc(C(=O)NCCCO)c(N)c3cc2CO1,-10,2,-2,11,2,7,
Cc1cccc(Cn2cc(COC(=O)Nc3ccc(F)cc3)nn2)c1,·,3,·,·,0,·,
O=C(CSc1nnnn1Cc1ccccc1)N1CCN(c2ccccc2)CC1,13,0,47*,-3,1,-7,A3A conf=27
CCOC(=O)/C=C(\C)Sc1cc(=O)oc2ccccc12,-3,·,0,3,·,-31,
CCCCCCCCN1C(=O)[C@@H](CC(=O)NCCCN2CCCC2=O)C[C@@]2(C(=O)OC)C1=C[C@H](C(C)(C)C)O[C@@H]2C,·,-1,·,·,1,·,
